Read-out in assay [1]: xenobiotic metabolism (CYP1A2), CYP1A2 (gene 1544)
As to the kind of experiment: CLD_CYP1A2_24hr: CellzDirect (CLD) Gene Expression Assay for xenobiotic metabolism (CYP1A2) at 24 hours (AID 2283683). A digest of the protocol:
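Primary human hepatocytes from two donor preparations dosed daily with multiple concentrations of chemical, 0.2% DMSO vehicle. CYP1A2 mRNA at 24 h quantified by qNPA chemiluminescence; gain of signal analyzed relative to DMSO. Cytotoxicity flagged by phase-contrast morphology.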

Read-out in assay [2]: ABC Transporter (ABCB1), ABCB1 (gene 5243)
As to the kind of experiment: CLD_ABCB1_24hr: CellzDirect (CLD) Gene Expression Assay for ABC Transporter (ABCB1) at 24 hours (AID 2283684).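 On AC50: potency for increase in ABCB1 mRNA relative to DMSO vehicle.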 A digest of the protocol:
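Primary human hepatocytes, two donor preparations, dosed daily with fresh solutions; vehicle 0.2% DMSO; harvested at 24 h. ABCB1 mRNA measured by quantitative nuclease protection assay (chemiluminescence); morphology-based cytotoxicity annotated.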

Read-out in assay [3]: Cytochrome P450 2B6 (Homo sapiens) (UniProt P20813)
Briefly: CLD_CYP2B6_24hr: CellzDirect (CLD) Gene Expression Assay for xenobiotic metabolism (CYP2B6) at 24 hours (AID 2283686). A digest of the protocol: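 Primary human hepatocytes dosed daily for two days with fresh solutions, harvested at 24 hours; mRNA induction quantified by qNPA chemiluminescence, gain of signal vs 0.2% DMSO vehicle. Cytotoxicity annotated from phase-contrast morphology.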

Read-out in assay [4]: Broad substrate specificity ATP-binding cassette transporter ABCG2 (Homo sapiens) (UniProt Q9UNQ0)
As to the kind of experiment: CLD_ABCG2_24hr: CellzDirect (CLD) Gene Expression Assay for ABC Transporter (ABCG2) at 24 hours (AID 2283685). The essentials:
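Primary human hepatocytes were dosed daily with ToxCast chemicals at multiple concentrations (vehicle 0.2% DMSO). ABCG2 mRNA was measured at 24 h by qNPA chemiluminescence; induction was scored as gain of signal versus DMSO.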

Read-out in assay [5]: Cytochrome P450 2C9 (Homo sapiens) (UniProt P11712)
As to the kind of experiment: CLD_CYP2C9_24hr: CellzDirect (CLD) Gene Expression Assay for xenobiotic metabolism (CYP2C9) at 24 hours (AID 2283688). The essentials:
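Primary human hepatocytes from two donor preparations, dosed daily for two days at multiple concentrations; vehicle 0.2% DMSO. CYP2C9 mRNA induction at 24 h measured by qNPA chemiluminescence relative to DMSO; cytotoxicity annotated from morphology.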

Read-out in assay [6]: Cytochrome P450 3A4 (Homo sapiens) (UniProt P08684)
Briefly: CLD_CYP3A4_24hr: CellzDirect (CLD) Gene Expression Assay for xenobiotic metabolism (CYP3A4) at 24 hours (AID 2283689). The essentials:
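Primary human hepatocytes from two donors dosed daily with fresh compound for two days, 0.2% DMSO vehicle. CYP3A4 mRNA at 24 hr by qNPA chemiluminescence; gain-of-signal fit versus DMSO, cytotoxicity flagged by morphology.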

Read-out in assay [7]: Cytochrome P450 2C19 (Homo sapiens) (UniProt P33261)
As to the kind of experiment: CLD_CYP2C19_24hr: CellzDirect (CLD) Gene Expression Assay for xenobiotic metabolism (CYP2C19) at 24 hours (AID 2283687).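 Further: activity means mRNA induction above DMSO vehicle baseline.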 The essentials: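 Primary human hepatocytes (two donor preparations) dosed daily with fresh test chemical in 0.2% DMSO vehicle; CYP2C19 mRNA induction measured at 24 h by quantitative nuclease protection assay with chemiluminescence, fitted for gain of signal versus DMSO.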

Read-out in assay [8]: Glyceraldehyde-3-phosphate dehydrogenase (Homo sapiens) (UniProt P04406)
Briefly: CLD_GAPDH_24hr: CellzDirect (CLD) Gene Expression Assay for Baseline Control (Glyceraldehyde 3-phosphate dehydrogenase) at 24 hours (AID 2283692). The essentials:
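Primary human hepatocytes (two donor preparations) dosed daily for two days, 0.2% DMSO vehicle; GAPDH mRNA measured at 24 h by qNPA chemiluminescence as a background control, gain-of-signal fitted against DMSO.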

Read-out in assay [9]: Glyceraldehyde-3-phosphate dehydrogenase (Homo sapiens) (UniProt P04406)
As to the kind of experiment: CLD_GAPDH_6hr: CellzDirect (CLD) Gene Expression Assay for Baseline Control (Glyceraldehyde 3-phosphate dehydrogenase) at 6 hours (AID 2283681).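 Further: active means increased signal relative to DMSO vehicle.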 A digest of the protocol: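 Primary human hepatocytes from two donor preparations, dosed at multiple concentrations with 0.2% DMSO vehicle; GAPDH mRNA measured 6 h after dosing by chemiluminescent quantitative nuclease protection assay (qNPA) on denatured lysates. Serves as background control; cytotoxicity annotated by morphology.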

Broadly, the AC50 is the midpoint of the concentration-response curve, whichever way the signal moves.

Results filed as inconclusive are left out. Calls of active or inactive are those of the source. How the source made its calls: active means hit-call score of the fitted dose curve at least 0.9, where 1 is the maximum; inconclusive means response in the unintended direction; inactive means score below 0.9.

Chain of Glyceraldehyde-3-phosphate dehydrogenase (Homo sapiens) (P04406 whole entry, looked up): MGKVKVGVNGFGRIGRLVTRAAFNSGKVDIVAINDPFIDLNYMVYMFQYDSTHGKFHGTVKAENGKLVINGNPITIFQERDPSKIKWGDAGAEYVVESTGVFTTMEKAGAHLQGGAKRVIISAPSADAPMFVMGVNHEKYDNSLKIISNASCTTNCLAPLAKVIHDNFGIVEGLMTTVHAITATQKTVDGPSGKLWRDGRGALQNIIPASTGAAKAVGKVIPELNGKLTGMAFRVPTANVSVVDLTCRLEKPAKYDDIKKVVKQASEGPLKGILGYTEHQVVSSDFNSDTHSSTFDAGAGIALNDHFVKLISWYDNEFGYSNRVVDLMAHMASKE
Chain of Cytochrome P450 2C19 (Homo sapiens) (P33261 whole entry, looked up): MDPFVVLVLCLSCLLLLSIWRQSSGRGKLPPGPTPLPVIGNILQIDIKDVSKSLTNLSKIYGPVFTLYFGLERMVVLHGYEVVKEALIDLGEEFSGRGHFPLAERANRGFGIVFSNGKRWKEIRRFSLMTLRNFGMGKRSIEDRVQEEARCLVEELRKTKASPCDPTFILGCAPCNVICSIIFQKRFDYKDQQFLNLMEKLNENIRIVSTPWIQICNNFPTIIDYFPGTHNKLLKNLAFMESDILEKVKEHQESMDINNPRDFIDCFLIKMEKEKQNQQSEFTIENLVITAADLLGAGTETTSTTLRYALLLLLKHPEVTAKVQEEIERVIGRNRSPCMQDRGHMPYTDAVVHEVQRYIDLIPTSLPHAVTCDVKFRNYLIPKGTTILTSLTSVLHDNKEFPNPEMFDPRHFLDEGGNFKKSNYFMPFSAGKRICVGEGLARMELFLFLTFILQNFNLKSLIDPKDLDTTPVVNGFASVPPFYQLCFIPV
Chain of Broad substrate specificity ATP-binding cassette transporter ABCG2 (Homo sapiens) (Q9UNQ0 whole entry, looked up): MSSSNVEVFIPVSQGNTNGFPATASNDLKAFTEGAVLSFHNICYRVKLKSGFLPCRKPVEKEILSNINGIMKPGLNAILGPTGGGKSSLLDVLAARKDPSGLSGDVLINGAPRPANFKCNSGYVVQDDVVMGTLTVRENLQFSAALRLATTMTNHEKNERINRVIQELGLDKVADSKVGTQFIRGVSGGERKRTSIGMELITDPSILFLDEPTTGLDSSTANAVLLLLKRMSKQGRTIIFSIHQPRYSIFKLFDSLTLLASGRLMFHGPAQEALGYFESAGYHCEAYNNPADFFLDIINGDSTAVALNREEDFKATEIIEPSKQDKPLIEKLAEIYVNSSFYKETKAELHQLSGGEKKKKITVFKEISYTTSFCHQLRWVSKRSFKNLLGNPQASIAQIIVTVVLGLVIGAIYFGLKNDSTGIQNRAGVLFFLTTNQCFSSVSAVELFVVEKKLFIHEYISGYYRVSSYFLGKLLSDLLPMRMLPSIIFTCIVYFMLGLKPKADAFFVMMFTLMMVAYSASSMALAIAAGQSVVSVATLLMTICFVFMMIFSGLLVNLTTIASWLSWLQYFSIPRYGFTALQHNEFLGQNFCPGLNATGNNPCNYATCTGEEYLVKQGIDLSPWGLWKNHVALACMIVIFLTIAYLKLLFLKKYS
Chain of Cytochrome P450 3A4 (Homo sapiens) (P08684 whole entry, looked up): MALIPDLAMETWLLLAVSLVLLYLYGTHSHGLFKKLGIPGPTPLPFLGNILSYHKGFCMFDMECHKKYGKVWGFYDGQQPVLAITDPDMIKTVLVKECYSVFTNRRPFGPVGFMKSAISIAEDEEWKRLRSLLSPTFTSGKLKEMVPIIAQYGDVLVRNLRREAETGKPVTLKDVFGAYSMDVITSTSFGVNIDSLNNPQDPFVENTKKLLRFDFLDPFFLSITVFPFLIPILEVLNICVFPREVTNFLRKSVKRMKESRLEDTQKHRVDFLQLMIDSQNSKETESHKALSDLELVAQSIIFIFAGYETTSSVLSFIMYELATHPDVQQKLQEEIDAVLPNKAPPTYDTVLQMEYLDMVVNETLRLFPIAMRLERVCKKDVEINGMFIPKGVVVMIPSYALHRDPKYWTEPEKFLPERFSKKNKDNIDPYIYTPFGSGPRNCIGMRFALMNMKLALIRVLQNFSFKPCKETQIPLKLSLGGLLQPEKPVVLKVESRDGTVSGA

Turning to `CCCCC(C#N)(Cn1cncn1)c1ccc(Cl)cc1` (centres undefined), the AC50 in [1] was 20 µM (active); in [3] it was 9.62 µM (active). Further, the call in [2] was inactive.
Take `COC(=O)c1c(C(F)F)nc(C(F)(F)F)c(C2=NCCS2)c1CC(C)C`: the compound was classed as inactive in [2], in assay [4], in assay [5] and in assay [6]. In [3], the AC50 is 7.48 µM (active).
With `Clc1cccc(C(Cl)(Cl)Cl)n1`, the call in [2], in assay [7], in assay [5] and in assay [6] was inactive. Also, in assay [3], the AC50 was 0.325 µM (active).
As to `COc1ccc(-c2ccccc2)cc1NNC(=O)OC(C)C`, the AC50 in [1] is 0.255 µM (active). Also, the outcome in assay [2], in assay [4], in assay [6] and in [8] was inactive.
Turning to `CC(C)(C)C(=O)C(Oc1ccc(Cl)cc1)n1cncn1` (centres undefined), the compound was called inactive in [2], in [7] and in [5]. For the same compound, in [3], the AC50 was 4.5 µM (active).
Consider `Nc1c(Cl)c(Cl)nc(C(=O)O)c1Cl`, for which the AC50 in [1] was 20 µM (active). Further, the compound was classed as inactive in assay [2], in [3], in assay [7], in [5] and in assay [6].
For `CC1(C)CCC(=Cc2ccc(Cl)cc2)C1(O)Cn1cncn1` (centres undefined), the AC50 in [1] is 3.47 µM (active); in assay [3], 3.58 µM (active). The result in assay [2] and in assay [5] was inactive.
For the compound `CC1(C)C(C(=O)OC(C#N)c2cccc(Oc3ccccc3)c2)C1(C)C` (centres undefined), the AC50 in assay [1] was 20 µM (active). Moreover, the compound was called inactive in assay [2], in assay [4] and in assay [5].
On to `CC(C)Nc1nc(Cl)nc(NC(C)C)n1`, for which the AC50 in assay [1] was 7.72 µM (active); in assay [3], 3.26 µM (active); in assay [6], 6.2 µM (active). The call in [2], in [5] and in [8] was inactive.
On to `CC(C)NC(=O)N1CC(=O)N(c2cc(Cl)cc(Cl)c2)C1=O`, for which the AC50 in [1] was 15.7 µM (active); in assay [6], 9.31 µM (active). The outcome in assay [2] and in assay [5] was inactive.
In the case of `Cn1c(-c2ccccc2)cc(-c2ccccc2)[n+]1C`, the AC50 in assay [1] is 0.141 µM (active). For the same compound, the call in assay [2] and in assay [8] was inactive.
In the case of `Cc1c(COC(=O)[C@@H]2[C@H](/C=C(\Cl)C(F)(F)F)C2(C)C)cccc1-c1ccccc1`, the AC50 was 32.2 µM (active) in assay [1], 29.9 µM (active) in assay [2] and 6.84 µM (active) in [6]. Also, the compound was called inactive in [7] and in [5].
For the compound `CN=C=S`, the compound was called inactive in [9], in assay [1], in assay [2], in assay [7], in assay [5] and in [8].
For the compound `COC(=O)NS(=O)(=O)c1ccc(N)cc1`, the compound was called inactive in assay [1], in assay [2] and in assay [7].
For the compound `CSC(=O)c1c(C(F)F)nc(C(F)(F)F)c(C(=O)SC)c1CC(C)C`, the call in assay [2], in assay [7] and in assay [5] was inactive. Also, in [3], the AC50 is 1.22 µM (active).
With `COP(=S)(OC)SCn1nnc2ccccc2c1=O`, in assay [1], the AC50 was 2.27 µM (active). Further, the result in [2] and in [5] was inactive.
In the case of `C=CCOC(=O)C(C)(C)OC(=O)c1cc(-n2c(=O)cc(C(F)(F)F)n(C)c2=O)ccc1Cl`, the outcome in assay [2], in [4], in assay [7], in [5] and in [8] was inactive.
Regarding `COP(=O)(OC)O/C(C)=C/C(=O)N(C)C`, the compound was called inactive in assay [1], in assay [4], in assay [7] and in assay [5].
For the compound `O=c1n(Cl)c(=O)n(Cl)c(=O)n1Cl`, the AC50 in assay [1] was 3.33 µM (active). For the same compound, the compound was classed as inactive in [2], in assay [7], in assay [5], in assay [6] and in assay [8].
In the case of `CCOP(=S)(OCC)Oc1nc(Cl)n(C(C)C)n1`, the figures for the AC50 in assay [1] and in assay [3] were 0.975 µM (active) and 0.383 µM (active), respectively. For the same compound, the compound was called inactive in assay [2], in assay [4] and in assay [5].
For `Cc1cnc(C2=NC(C)(C(C)C)C(=O)N2)c(C(=O)O)c1` (centres undefined), the outcome in [2], in assay [3], in [7], in [5] and in assay [8] was inactive.
Regarding `N#Cc1c(Cl)cccc1Cl`, the outcome in assay [2], in assay [5] and in [8] was inactive. Besides, in assay [3], the AC50 is 4.46 µM (active).

The values are drawn from PubChem BioAssay (EPA / NIEHS).
